Source: PubChem (Johns Hopkins Ion Channel Center)
TMEM16A act = TMEM16A chloride channel activators or potentiators, primary screen, cell-based, HTS; Anoctamin-1 (Mus musculus), Q8BHY3; HEK293 TMEM16A/YFP-H148Q/I152L, iodide quench fluorescence; stronger effect = lower value; B-score at 10 µM; hit rate 0.3% among 340,000; AID 623877, 2012;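 active = fluorescence-ratio B-score plate-corrected deviation score at least 3 library SD below zero, with starting fluorescence score within 5 deviations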;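 note: channel opened by trigger with iodide after compound preincubation; score built on the fluorescence ratio of max minus min over baseline; more negative score means more quench and so TMEM16A activation or potentiation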
Target sequence (Q8BHY3 whole entry, looked up): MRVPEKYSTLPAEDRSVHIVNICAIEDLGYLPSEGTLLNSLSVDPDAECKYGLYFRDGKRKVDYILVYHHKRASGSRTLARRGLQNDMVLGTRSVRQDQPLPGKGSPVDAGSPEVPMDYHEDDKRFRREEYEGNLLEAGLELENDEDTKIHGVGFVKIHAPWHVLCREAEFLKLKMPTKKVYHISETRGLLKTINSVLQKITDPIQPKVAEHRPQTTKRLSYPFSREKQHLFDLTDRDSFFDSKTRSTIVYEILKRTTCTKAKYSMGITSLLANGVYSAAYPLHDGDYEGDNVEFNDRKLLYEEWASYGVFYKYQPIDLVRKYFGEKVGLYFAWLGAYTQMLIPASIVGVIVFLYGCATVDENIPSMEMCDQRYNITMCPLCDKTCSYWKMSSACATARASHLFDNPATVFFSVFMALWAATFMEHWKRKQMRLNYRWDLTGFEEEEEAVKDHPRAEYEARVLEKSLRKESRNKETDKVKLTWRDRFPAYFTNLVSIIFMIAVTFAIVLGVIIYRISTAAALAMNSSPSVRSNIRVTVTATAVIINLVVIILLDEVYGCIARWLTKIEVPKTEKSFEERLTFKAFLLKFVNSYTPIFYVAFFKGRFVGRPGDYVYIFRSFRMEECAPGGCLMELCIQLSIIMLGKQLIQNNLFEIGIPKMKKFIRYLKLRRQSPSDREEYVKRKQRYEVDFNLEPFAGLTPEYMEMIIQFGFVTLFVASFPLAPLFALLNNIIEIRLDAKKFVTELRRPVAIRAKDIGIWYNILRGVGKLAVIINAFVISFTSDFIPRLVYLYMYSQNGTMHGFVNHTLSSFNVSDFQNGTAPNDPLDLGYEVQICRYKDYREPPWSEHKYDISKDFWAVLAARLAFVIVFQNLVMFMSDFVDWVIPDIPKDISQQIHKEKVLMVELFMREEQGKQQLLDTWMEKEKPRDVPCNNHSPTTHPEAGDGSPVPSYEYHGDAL
CHT block = inhibitors of human choline transporter CHT; CHT-expressing cells, membrane potential dye, choline response; stronger effect = lower value; B-score at 10 µM; hit rate 0.86% among 310,000;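 active = B-score over 3 SD under the library average, and starting fluorescence ratio not unusually high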;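 note: choline stimulus applied at its EC90 after an EC20 pre-addition; B-score computed on integrated fluorescence ratio after choline addition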
CHT allo act = CHT positive allosteric modulators, primary screen, cell-based, membrane potential dye, choline EC20 | High affinity choline transporter 1 (Homo sapiens), Q9GZV3 | CHT-expressing cells; stronger effect = higher value; LV-AA mutant CHT in HEK293 cells | B-score at 10 µM | hit rate 0.49% among 310,000 | AID 488977, 2010;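 active = initial fluorescence not abnormally high and integrated response B-score, plate-corrected, over 3 SD above library mean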
ANO1 block = TMEM16A chloride channel inhibitors, primary screen, cell-based, HTS | hit rate 1.2% among 310,000 | normalized B-score (activity score, 25-100; higher = stronger inhibition) at 10 µM | HEK293 TMEM16A/YFP iodide influx fluorescence, ionomycin | Anoctamin-1 (Mus musculus), Q8BHY3;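 active = ratio plate-corrected score three or more library SD toward inhibition, starting fluorescence score within five deviations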;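 note: score derived from kinetic fluorescence span divided by baseline fluorescence per well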
CHT activ conf = CHT activators, confirmation, cell-based, membrane potential dye, duplicate | shares compounds with CHT allo act | CHT-expressing cells, membrane potential dye fluorescence (FDSS); % of choline EC20–EC90 response window; HEK293 expressing CHT LV-AA mutant; choline added at its EC20 | activation, % at 10 µM | hit rate 91% among 2,500;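 active = primary screen active, with duplicate mean activation above negative control mean plus 3 SD, cut at about 11% in these data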
HEK293 MP dye = membrane potential response in parental HEK293 cells, counter-screen for CHT activator project, cell-based, membrane potential dye; shares compounds with CHT allo act; membrane potential dye fluorescence (FDSS); measured after EC20 choline addition; ratio readout change at 10 µM, hits read low; hit rate 62% among 2,500; AID 623908, 2012;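 active = duplicate-averaged ratio beyond 3 SD from buffer wells, up or down, though filed actives are nearly all decreases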
Numbers without * were called inactive; i = inactive; . = not tested or not shown. Sampled rows, rich in hits. Any-hit rate of the full collection: about 2.3%.

SMILES | TMEM16A act | CHT block | CHT allo act | ANO1 block | CHT activ conf | HEK293 MP dye
COc1ccc(C(=O)OCC(=O)Nc2ccc(Cl)c(C(F)(F)F)c2)c(OC)c1OC | i | i | 7.6* | i | 4 | i
CCOC(=O)CNC(=O)CSc1cc(C)nc2ccc(OC)cc12 | i | i | i | i | 44* | -42*
CCOC(=O)C1CCCN(C(=O)C(C)(C)Oc2ccc(Cl)cc2)C1 (stereo unspecified) | i | i | i | i | . | .
CN(c1ccc(C(=O)Nc2cccnc2)cc1)S(=O)(=O)c1ccc(Cl)cc1 | i | i | i | i | . | .
COc1ccccc1CN1CC(C(=O)NCc2ccc(SC)cc2)CCC1=O (stereo unspecified) | i | . | . | . | . | .
O=C(OCn1ncc(Br)c(Br)c1=O)c1ccccc1Cl | i | i | i | i | . | .
NC(=Nc1nc(-c2ccccn2)cc2ccccc12)c1ccccn1 | i | . | . | . | . | .
O=C(NCCc1ccccc1)c1cc2sccc2n1Cc1ccccc1 | . | i | i | i | . | .
CCOC(=O)c1cn2nc(N3CCCC3)ccc2n1 | i | i | i | i | 35* | -38*
COc1cccc(C2CNC3(CCCC(C)C3)c3[nH]c4ccccc4c32)c1OC (stereo unspecified) | i | i | i | i | 18* | i
Cc1cccc(N2CCN(C(c3ccncc3)c3nnnn3C(C)(C)C)CC2)c1C (stereo unspecified) | i | i | i | i | 29* | i
COc1cc(CSc2nnnn2-c2ccc(C)cc2)cc(OC)c1OC | i | i | i | i | . | .
COc1cc(-c2noc(C)c2C#CCO)cc(OC)c1OC | i | i | i | i | . | .
O=C(c1ccccc1CCc1ccccc1)N1CCN(c2ccccn2)CC1 | i | i | 6.5* | i | 27* | i
CCCCN(CCCC)CP(=O)(c1ccccc1)c1ccccc1 | i | i | 8.9* | i | 31* | i
COc1ccc(OC)c(NS(=O)(=O)c2ccc(N3CCCC3=O)cc2)c1 | i | i | 9.1* | i | 37* | i
COc1ccccc1NS(=O)(=O)c1ccc(-c2cnc(C3CC3)o2)cc1 | i | i | i | i | 24* | i
O=C(O)CCSc1nnc(SCC(=O)NCC(F)(F)F)s1 | i | i | i | i | . | .
COC(=O)C1=C(CS(=O)(=O)c2ccccc2)NC(=O)NC1c1ccc(OC)c(OC)c1 (stereo unspecified) | i | i | i | i | . | .
CC(=O)Nc1ccc(N/C(N)=N/c2nc(C)cc(C)n2)cc1 | i | i | i | i | . | .
COc1ccc(CN(C(=S)Nc2ccccc2)C2CC(=O)N(c3ccc(F)cc3)C2=O)cc1 (stereo unspecified) | i | i | i | i | . | .
Cc1ccc(C2=NC(C(F)(F)F)(C(F)(F)F)c3c(n(-c4ccc(F)cc4)c(=O)[nH]c3=O)N2)cc1 | i | i | i | i | . | .
CCN1CCc2nc(NC(=O)C(c3ccccc3)c3ccccc3)sc2C1 | i | i | i | i | 17* | i
Cc1cc(C)nc(NC(=O)c2cnc3sccn3c2=O)n1 | i | i | 9.1* | i | 52* | -51*
Cc1ccccc1OCC(=O)OC(C)CN1CCN(C)CC1 (stereo unspecified) | i | i | i | i | . | .
SMILES | TMEM16A act | CHT block | CHT allo act | ANO1 block | CHT activ conf | HEK293 MP dye
Oc1ccc(-c2[nH]ncc2-c2ccc(Br)cc2)c(O)c1 | i | i | i | i | . | .
Cc1ccc2nc(CCl)[n+]([O-])c(-c3ccccc3)c2c1 | i | i | i | i | . | .
O=C(Nc1ccc2c(c1)OCCO2)NC1CCCCC1 | i | i | i | i | . | .
CC[n+]1ccc(C)c2cc(P(=O)(c3ccccc3)c3ccccc3)ccc21 | i | i | 7.8* | i | 58* | -42*
CCn1cc(C(=O)NCc2ccccc2F)c(=O)c2ccc(C)nc21 | i | i | i | i | . | .
CCOc1ccc(NC(=O)CN(C)C(=O)c2cc3c(s2)CCCCC3)cc1OCC | i | i | i | i | . | .
CN(C)C1=NC[C@H](Cc2ccccc2)N1CCCCc1ccccc1 | i | i | i | i | 16* | i
Cn1c(=O)c2c3c(sc2n2cnnc12)CCC3 | i | i | i | 25* | 30* | -39*
Cc1nnc2ccc(N3CCN(c4ccccn4)CC3)nn12 | i | i | 7.2* | i | 53* | -51*
CN(CC(=O)Nc1nc2ccccc2s1)S(=O)(=O)c1ccccc1 | i | i | i | i | . | .
COC1C(CO)OC(n2c3c(Cl)cccc3c3c4c(c5c6cccc(Cl)c6[nH]c5c32)C(=O)NC4=O)C(O)C1O (stereo unspecified) | i | . | . | . | . | .
CCCCN(C(=O)CCSc1ccc(F)cc1)c1c(N)n(Cc2ccccc2)c(=O)[nH]c1=O | i | i | i | i | . | .
CC1CCC(C(C)C)C(OC(=O)C[n+]2cc(-c3ccc(Cl)cc3)n3c2CCCCC3)C1 (stereo unspecified) | i | i | 13* | i | 64* | i
Cc1ccc(-c2c3c(=O)n(C)c(=O)n(C)c3cn2CCCN2CCOCC2)cc1 | i | i | 8.1* | i | 70* | -68*
Cc1csc(NC(=O)C(C)N2C(=O)c3ccccc3S2(=O)=O)n1 (stereo unspecified) | i | i | i | i | 11* | i
COc1ccc(/C=N/Nc2ccccn2)cc1OC | i | i | i | i | 42* | -43*
COc1ccc(C)cc1Nc1n[n+](-c2ccccc2)c(-c2ccc(NC(C)=O)cc2)s1 | i | i | i | i | . | .
c1cc2nncn2nc1N1CCCC1 | i | i | i | i | . | .
Nc1c2c(nc3ccccc13)CSCC2 | i | i | 6.3* | i | 54* | -55*
